Screening results (PubChem)
Compounds with a hit are over-represented: about 1.7% of the library has one in this group of screens.
EphB4 ephrin blk: EphB4-ephrin-B2 interaction antagonists, primary screen, biochemical, TNYL-RAW peptide probe, fluorescence polarization | Ephrin type-B receptor 4 (Homo sapiens), P54760 | EphB4 LBD / TNYL-RAW-Alexa532 peptide | inhibition, % at 7 µM | 0.15% of 97,000 active;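 active = inhibition above the screen-wide mean inhibition plus 3 SD, cut at about 15% in these data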
FAK blocker: FAK kinase inhibitors, primary screen, biochemical | biochemical FAK kinase activity assay | 0.84% of 97,000 active | inhibition, %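 (tested at 7 µM)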 | AID 727, 2007
LYP inh 2: PTPN22 phosphatase inhibitors, primary screen, biochemical, DiFMUP fluorescence, 2 µM; Tyrosine-protein phosphatase non-receptor type 22 (Homo sapiens), Q9Y2R2; recombinant LYP catalytic domain; inhibition, % at 2 µM; 0.21% of 96,000 active;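 active = inhibition at 2 µM at or above a set limit, the screen mean plus 3 SD, cut at about 24% in these data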
Plk1 PBD FP: Plk1 polo box domain binding inhibitors, primary screen, biochemical, fluorescence polarization; 0.13% of 97,000 active; AID 693, 2007; inhibition, %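 (tested at about 20 µM)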; Serine/threonine-protein kinase PLK1 (Homo sapiens), P53350; Plk1 PBD phosphopeptide binding; in the data active = inhibition above about 34%, passing the limit was not always enough
PLK1 inh: human PLK1 kinase inhibitors, primary screen, biochemical, TR-FRET | Serine/threonine-protein kinase PLK1 (Homo sapiens), P53350 | inhibition, % at 10 µM | recombinant PLK1 kinase, TR-FRET peptide phosphorylation | 0.53% of 97,000 active | AID 619, 2007;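 active = inhibition of 50% or more in the single-concentration screen; inactive = inhibition below 50%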
PTPN22 act: LYP phosphatase activators, primary screen, biochemical, DiFMUP fluorescence, 2 µM; AID 697, 2007; Tyrosine-protein phosphatase non-receptor type 22 (Homo sapiens), Q9Y2R2; 0.11% of 96,000 active; activation, % at 2 µM; recombinant LYP; 0 = plate median, 100 = signal doubled;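 active = activation at 2 µM above a set limit, the mean plus 5 SD, cut at about 37% in these data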
FAK inh confirm: FAK kinase inhibitors, retest, confirmation, biochemical; FAK kinase biochemical inhibition assay; 28% of 750 active; inhibition, % at 7 µM; shares compounds with FAK blocker
Hits are given with their value; – = inactive; · = not tested or not shown. Rule as the data show it, unless noted: active = inhibition above about 19%; inactive = the rest.

SMILES	EphB4 ephrin blk	FAK blocker	LYP inh 2	Plk1 PBD FP	PLK1 inh	PTPN22 act	FAK inh confirm
Cc1ccc(C)c(NS(=O)(=O)c2c(C)ccc3nsnc23)c1	–	–	–	–	–	–	·
O=c1[nH]ncc2c3ccccc3n(Cc3ccccc3)c12	–	20	–	–	–	–	–
O=C(O)c1ccc(Br)c(S(=O)(=O)N2CCCC2)c1	–	–	–	–	–	–	·
COc1ccc(C(=O)NCC(=O)OCc2cccc(Br)c2)cc1	–	–	–	–	–	–	·
CCc1ccc2nc(SCC(=O)N(CC)CC)c(C#N)cc2c1	–	40.7	–	–	–	–	27.1
CCOc1ccccc1-n1c(SCC(=O)Nc2ccc(CC)cc2)nc2n[nH]c(C)c2c1=N	–	–	–	–	–	–	·
COc1cc(/C=C(\C#N)c2nc3c(s2)CCCC3)ccc1O	–	–	–	–	–	–	·
CCN(CC)S(=O)(=O)c1cccc2cc(C(=O)O)c(O)cc12	–	–	–	–	–	–	·
O=C1Nc2cc(Cl)c(Cl)cc2N(O)N1c1ccc(Cl)c(Cl)c1	–	–	–	–	–	–	·
Cn1cnnc1SCC(=O)Nc1sc2c(c1C(N)=O)CCC2	–	23	–	–	–	–	–
CSc1nc(NCc2ccccc2)c2c3c(sc2n1)CN(C)CC3	–	21	–	–	–	–	–
CC(C)(C)C(=O)Nc1nc2c(s1)COc1ccccc1-2	–	45	–	–	–	–	30
Nc1ccc(-n2cnc3cc([N+](=O)[O-])ccc32)cc1	–	26	–	–	–	–	–
CC(C)(C)C(=O)c1sc(Nc2ccccc2)nc1N	–	32.4	–	–	–	–	–
CCCCn1c(NC(=O)c2ccccc2Cl)c(C#N)c2nc3ccccc3nc21	–	28	–	–	–	–	–
CCOC(=O)c1c(NC(=O)CSc2nncn2C)sc(C)c1C	–	–	–	–	–	–	·
CCc1nnc(NC(=O)CSc2nnc(-c3c[nH]c4ccccc34)n2CC)s1	–	–	–	–	–	–	·
Nc1ccc(-c2nc3ccccc3[nH]2)cc1	–	–	–	–	–	–	·
CCOC(=O)c1ccccc1NC(=O)CSc1nc(N)cc(N)n1	–	–	–	–	–	–	·
Cc1ccc(CNc2ccc(O)cc2)cc1	–	51.9	–	–	–	–	–
O=c1nc2scc(-c3ccccc3)n2c2ccccc12	–	–	–	–	–	–	·
CC(C)(CS(=O)(=O)[O-])NC(=O)CC[N+](C)(C)CCO	–	28	–	–	–	–	–
O=C(CCSc1ccccc1)Nc1nc2c(s1)COc1ccccc1-2	–	–	–	–	–	–	·
CCOc1ccc(S(=O)(=O)Nc2ccccc2SC)c2cccnc12	–	20	–	–	–	–	–
CN(C)c1cc2c(c(N(C)C)c1)C(=O)c1ccccc1C2=O	–	49	–	–	–	–	24
SMILES	EphB4 ephrin blk	FAK blocker	LYP inh 2	Plk1 PBD FP	PLK1 inh	PTPN22 act	FAK inh confirm
Cc1ccc2nsnc2c1S(=O)(=O)Nc1cccc2nsnc12	–	71	–	–	–	–	48
CCN(CCO)c1nc(SC)nc2c1sc1nc(-c3ccco3)c3c(c12)CCC3	–	72.3	–	–	–	–	–
Cc1c(-c2ccc(Cl)cc2)oc(=O)c2c(N)n(-c3ccccc3)nc12	–	24.1	–	–	–	–	–
O=C1c2ccccc2S(=O)(=O)N1Cc1nnc(-c2ccccc2Br)o1	–	–	–	–	–	–	·
CN(C)CCN1CCc2ccccc21	–	32	–	–	–	–	45
CCOc1cccc(CNc2ccc(O)cc2)c1OCc1ccc(Cl)cc1Cl	–	29	–	–	–	–	–
